# Data reported in PubChem BioAssay (EPA / NIEHS).
# Records with an inconclusive call do not appear. Calls of active or inactive are those of the source. Rule for the calls: active = hit-call score of the fitted dose curve at least 0.9, where 1 is the maximum; inconclusive = response in the unintended direction; inactive = score below 0.9.
# Assays:
# [1] = molecular target: Estrogen receptor (Homo sapiens) (UniProt P03372); assay: OT_ER_ERaERa_0480: Odyssey Thera (OT) 8-hour HEK293T Protein-Complementation Assay for Estrogen Receptor-alpha/-alpha Homodimer (AID 2283351);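 note: rise in fluorescence from reassembled reporter fragments on ERα LBD homodimer in nucleus or whole cell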
# Chain of Estrogen receptor (Homo sapiens) (P03372 whole entry, looked up, the tested form may be a part): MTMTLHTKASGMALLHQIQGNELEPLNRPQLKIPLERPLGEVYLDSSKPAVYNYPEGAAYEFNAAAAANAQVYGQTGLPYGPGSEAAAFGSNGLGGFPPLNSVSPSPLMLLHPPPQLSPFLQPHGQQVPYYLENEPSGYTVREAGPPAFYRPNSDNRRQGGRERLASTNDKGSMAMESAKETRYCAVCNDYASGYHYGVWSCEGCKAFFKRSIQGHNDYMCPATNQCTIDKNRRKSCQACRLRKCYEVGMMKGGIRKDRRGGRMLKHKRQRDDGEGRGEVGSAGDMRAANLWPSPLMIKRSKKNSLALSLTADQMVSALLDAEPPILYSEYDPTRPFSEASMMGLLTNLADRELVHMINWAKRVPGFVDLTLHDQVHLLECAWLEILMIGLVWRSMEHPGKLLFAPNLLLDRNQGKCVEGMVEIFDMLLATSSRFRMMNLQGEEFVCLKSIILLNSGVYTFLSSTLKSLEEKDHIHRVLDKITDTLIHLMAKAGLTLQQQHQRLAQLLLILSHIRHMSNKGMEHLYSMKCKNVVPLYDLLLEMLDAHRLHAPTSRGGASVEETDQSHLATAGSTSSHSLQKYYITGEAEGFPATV
# Summary of the method: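 HEK293T cells stably expressing a PCA pair of ER alpha LBD (residues 310-547) were dosed for 8 hours. The gain in fluorescence intensity, nuclear for agonists and whole-cell for antagonists, was measured by laser scanning cytometry against DMSO vehicle.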
# [2] = molecular target: T1, Estrogen receptor (Homo sapiens) + Estrogen receptor beta (Homo sapiens) (UniProt P03372+Q92731); assay: OT_ER_ERaERb_0480: Odyssey Thera (OT) 8-hour HEK293T Protein-Complementation Assay for Estrogen Receptor-alpha/-beta Heterodimer (AID 2283352)
# T1 sequence (P03372 whole entry, looked up): as the sequence (P03372 whole entry, looked up, the tested form may be a part) above
# T1 sequence (Q92731 whole entry, looked up): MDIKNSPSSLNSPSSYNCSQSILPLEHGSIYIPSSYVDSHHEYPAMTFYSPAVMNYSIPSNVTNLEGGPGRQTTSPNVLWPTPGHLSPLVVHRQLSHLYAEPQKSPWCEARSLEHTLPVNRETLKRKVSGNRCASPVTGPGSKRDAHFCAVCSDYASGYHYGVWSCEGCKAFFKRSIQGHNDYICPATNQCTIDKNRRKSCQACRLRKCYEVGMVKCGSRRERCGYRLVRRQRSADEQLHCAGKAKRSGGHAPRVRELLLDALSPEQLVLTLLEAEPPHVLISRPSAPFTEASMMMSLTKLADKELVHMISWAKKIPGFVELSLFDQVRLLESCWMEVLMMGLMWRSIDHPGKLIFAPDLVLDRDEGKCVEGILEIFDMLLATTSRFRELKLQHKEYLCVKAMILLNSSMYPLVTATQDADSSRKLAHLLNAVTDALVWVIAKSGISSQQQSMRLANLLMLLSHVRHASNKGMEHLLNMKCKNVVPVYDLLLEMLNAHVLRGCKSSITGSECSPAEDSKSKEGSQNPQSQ
# Summary of the method: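 Compound added to HEK293T cells carrying split-reporter-tagged ER-alpha and ER-beta LBDs, incubated 8 hours, then imaged by laser scanning cytometer. Signal rise in nucleus, or nucleus and cytoplasm, over vehicle was fitted in the positive direction.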
# [3] = molecular target: T1, Estrogen receptor (Homo sapiens) + Estrogen receptor beta (Homo sapiens); assay: OT_ER_ERaERb_1440: Odyssey Thera (OT) 24-hour HEK293T Protein-Complementation Assay for Estrogen Receptor-alpha/-beta Homodimer (AID 2283356);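 note: heteromer of ER alpha and ER beta binding domains; hits raise reporter fluorescence and both agonists and antagonists give an increase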
# Summary of the method: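 Stable HEK293T PCA line, ERα LBD 310-547 + ERβ LBD 263-489 fused to reporter fragments; 24 h treatment; fluorescence read by laser scanning cytometry; positive fitting direction relative to DMSO.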
# PGR (gene 5241) = PGR (gene 5241) (UniProt P06401); assay: NVS_NR_hPR: NovaScreen (NVS) Nuclear Receptor Binding Assay for human Progestron Receptor (PR) (AID 2283360);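 note: active means loss of bound radioligand signal versus DMSO baseline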
# Chain of PGR (gene 5241) (P06401 whole entry, looked up): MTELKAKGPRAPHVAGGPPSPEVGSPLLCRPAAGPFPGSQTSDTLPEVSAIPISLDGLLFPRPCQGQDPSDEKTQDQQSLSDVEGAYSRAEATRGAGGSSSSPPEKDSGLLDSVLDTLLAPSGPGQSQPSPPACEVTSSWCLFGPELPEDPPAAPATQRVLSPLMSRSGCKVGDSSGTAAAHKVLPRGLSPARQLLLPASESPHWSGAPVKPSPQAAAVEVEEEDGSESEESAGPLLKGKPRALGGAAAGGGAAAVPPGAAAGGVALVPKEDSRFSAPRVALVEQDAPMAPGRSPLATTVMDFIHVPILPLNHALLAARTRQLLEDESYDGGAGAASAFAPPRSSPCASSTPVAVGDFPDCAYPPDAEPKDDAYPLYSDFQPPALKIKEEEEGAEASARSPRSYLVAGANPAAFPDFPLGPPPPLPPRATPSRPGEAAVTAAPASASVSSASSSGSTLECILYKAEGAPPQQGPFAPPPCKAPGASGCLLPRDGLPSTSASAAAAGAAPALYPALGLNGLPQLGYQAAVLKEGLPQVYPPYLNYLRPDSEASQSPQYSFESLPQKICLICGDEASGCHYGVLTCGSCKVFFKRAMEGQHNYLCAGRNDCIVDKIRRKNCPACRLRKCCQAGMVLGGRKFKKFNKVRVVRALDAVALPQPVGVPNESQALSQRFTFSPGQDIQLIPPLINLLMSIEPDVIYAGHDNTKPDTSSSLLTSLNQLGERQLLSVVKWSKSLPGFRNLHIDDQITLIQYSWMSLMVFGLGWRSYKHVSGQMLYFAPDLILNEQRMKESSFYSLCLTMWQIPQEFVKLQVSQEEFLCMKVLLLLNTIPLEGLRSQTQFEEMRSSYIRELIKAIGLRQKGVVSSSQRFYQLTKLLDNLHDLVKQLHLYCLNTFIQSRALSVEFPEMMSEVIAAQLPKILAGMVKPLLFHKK
# Summary of the method: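 Competitive displacement of a labelled radioligand from T47D-derived receptor protein is measured in a cell-free format. Initial testing uses 25 uM in duplicate, with positive and negative controls on every plate.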
# [4] = molecular target: guinea pig Sigma Receptor, Non-selective Binding, SIGMAR1 (gene 100135589) (UniProt Q60492); assay: NVS_OR_gSIGMA_NonSelective: NovaScreen (NVS) Nuclear Receptor Binding Assay for guinea pig Sigma Receptor, Non-selective Binding (AID 2283367)
# Chain of guinea pig Sigma Receptor, Non-selective Binding, SIGMAR1 (gene 100135589) (Q60492 whole entry, looked up): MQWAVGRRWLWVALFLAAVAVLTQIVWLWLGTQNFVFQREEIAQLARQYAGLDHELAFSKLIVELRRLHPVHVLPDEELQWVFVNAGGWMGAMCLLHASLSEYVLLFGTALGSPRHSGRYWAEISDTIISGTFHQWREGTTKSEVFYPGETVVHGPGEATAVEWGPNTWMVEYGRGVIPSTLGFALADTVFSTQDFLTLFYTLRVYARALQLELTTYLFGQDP
# Summary of the method: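 Test chemicals were screened in duplicate at 25 uM, then in concentration series if active, against radioligand binding to guinea pig brain membranes; filtration and scintillation counting at 1 h measured remaining bound ligand.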
# [5] = molecular target: Androgen Receptor/SRC-1 Co-activator, AR (gene 367) (UniProt P10275); assay: OT_AR_ARSRC1_0960: Odyssey Thera (OT) 16-hour HEK293T Protein-Complementation Assay for Androgen Receptor/SRC-1 Co-activator (AID 2283353);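 note: actives raise the signal above DMSO so potency reflects increased AR and SRC-1 complex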
# Summary of the method: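 Endpoint is gain-of-signal N/C fluorescence ratio in the 488 nm channel versus DMSO, from at least 400 cells per image, measured 16 h post-dosing. Cells: HEK293T stably carrying split-Venus AR/SRC-1 complementation constructs.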
# [6] = molecular target: Androgen Receptor/SRC-1 Co-activator, AR (gene 367) (UniProt P10275); assay: OT_AR_ARSRC1_0480: Odyssey Thera (OT) 8-hour HEK293T Protein-Complementation Assay for Androgen Receptor/SRC-1 Co-activator (AID 2283354);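 note: hits raise the complementation signal above DMSO so AC50 marks enhancers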
# Summary of the method: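 After 8 h dosing, stably expressing HEK293T cells with split-Venus AR/SRC-1 fusions were imaged (488, 635nm). The 488nm N/C ratio per image gave the endpoint, analysed in the positive direction against DMSO.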
# [7] = molecular target: Peroxisome proliferator-activated receptor gamma (Homo sapiens) (UniProt P37231); assay: NVS_NR_hPPARg: NovaScreen (NVS) Nuclear Receptor Binding Assay for human Peroxisome Proliferator-activated Receptor gamma (PPARg) (AID 2283370)
# Chain of Peroxisome proliferator-activated receptor gamma (Homo sapiens) (P37231 whole entry, looked up): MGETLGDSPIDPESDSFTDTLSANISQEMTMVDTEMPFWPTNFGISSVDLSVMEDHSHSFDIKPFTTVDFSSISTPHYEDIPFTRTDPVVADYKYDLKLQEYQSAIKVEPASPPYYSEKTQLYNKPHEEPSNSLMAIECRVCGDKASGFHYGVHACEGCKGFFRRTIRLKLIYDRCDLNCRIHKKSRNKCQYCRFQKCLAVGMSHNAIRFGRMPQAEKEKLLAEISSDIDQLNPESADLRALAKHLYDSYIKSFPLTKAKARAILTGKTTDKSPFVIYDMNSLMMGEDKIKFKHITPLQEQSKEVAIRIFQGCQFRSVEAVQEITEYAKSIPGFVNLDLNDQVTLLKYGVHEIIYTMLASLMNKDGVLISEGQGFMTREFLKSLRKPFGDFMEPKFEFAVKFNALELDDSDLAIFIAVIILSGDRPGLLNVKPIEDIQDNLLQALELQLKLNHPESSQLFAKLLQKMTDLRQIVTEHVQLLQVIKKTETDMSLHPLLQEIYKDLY
# Summary of the method: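 Chemicals were tested first in duplicate at 25 uM, then in concentration series if active. Binding to cell-free PPARg protein was measured by fluorescence polarization after 2 h, with loss of signal scored against DMSO.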
# [8] = molecular target: Bile acid receptor (Homo sapiens) (UniProt Q96RI1); assay: NVS_NR_hFXR_Antagonist: NovaScreen (NVS) Nuclear Receptor Binding Assay for human Farnesoid X Receptor Antagonism (FXR) (AID 2283350)
# Chain of Bile acid receptor (Homo sapiens) (Q96RI1 whole entry, looked up): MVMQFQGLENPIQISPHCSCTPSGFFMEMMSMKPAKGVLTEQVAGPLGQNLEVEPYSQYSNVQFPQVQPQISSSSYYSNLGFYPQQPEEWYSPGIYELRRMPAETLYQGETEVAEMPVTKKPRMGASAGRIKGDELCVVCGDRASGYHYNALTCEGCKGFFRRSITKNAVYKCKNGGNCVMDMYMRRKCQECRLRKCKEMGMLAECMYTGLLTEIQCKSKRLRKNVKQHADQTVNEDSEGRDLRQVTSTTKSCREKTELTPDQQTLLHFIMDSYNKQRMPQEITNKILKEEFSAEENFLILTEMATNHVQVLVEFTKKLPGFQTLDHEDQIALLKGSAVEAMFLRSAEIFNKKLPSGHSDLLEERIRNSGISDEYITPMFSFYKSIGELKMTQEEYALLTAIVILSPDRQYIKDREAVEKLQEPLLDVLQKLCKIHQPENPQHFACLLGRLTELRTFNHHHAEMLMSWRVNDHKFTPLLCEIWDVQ
# Summary of the method: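 Antagonist-format time-resolved FRET binding assay with extracted human receptor protein, read 1 hour after compound addition. Compounds first screened at 25 uM in duplicate, then actives tested in concentration series, with loss of signal relative to DMSO.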
# [9] = molecular target: Retinoic acid receptor alpha (Homo sapiens) (UniProt P10276); assay: NVS_NR_hRAR_Antagonist: NovaScreen (NVS) Nuclear Receptor Binding Assay for human Retinoic Acid Alpha Receptor Antagonism (RAR) (AID 2283358)
# Summary of the method: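 Chemicals were first tested in duplicate at 25 uM, then actives in concentration series, in a cell-free TR-FRET antagonist binding format. Measurements were taken 2 hours after dosing and loss of signal was evaluated against DMSO controls.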
# [10] = molecular target: Glucocorticoid receptor (Homo sapiens) (UniProt P04150); assay: NVS_NR_hGR: NovaScreen (NVS) Nuclear Receptor Binding Assay for human Glucocorticoid Receptor (GR) (AID 2283363);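 for AC50: activity is loss of specific radioligand binding signal relative to DMSO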
# Chain of Glucocorticoid receptor (Homo sapiens) (P04150 whole entry, looked up): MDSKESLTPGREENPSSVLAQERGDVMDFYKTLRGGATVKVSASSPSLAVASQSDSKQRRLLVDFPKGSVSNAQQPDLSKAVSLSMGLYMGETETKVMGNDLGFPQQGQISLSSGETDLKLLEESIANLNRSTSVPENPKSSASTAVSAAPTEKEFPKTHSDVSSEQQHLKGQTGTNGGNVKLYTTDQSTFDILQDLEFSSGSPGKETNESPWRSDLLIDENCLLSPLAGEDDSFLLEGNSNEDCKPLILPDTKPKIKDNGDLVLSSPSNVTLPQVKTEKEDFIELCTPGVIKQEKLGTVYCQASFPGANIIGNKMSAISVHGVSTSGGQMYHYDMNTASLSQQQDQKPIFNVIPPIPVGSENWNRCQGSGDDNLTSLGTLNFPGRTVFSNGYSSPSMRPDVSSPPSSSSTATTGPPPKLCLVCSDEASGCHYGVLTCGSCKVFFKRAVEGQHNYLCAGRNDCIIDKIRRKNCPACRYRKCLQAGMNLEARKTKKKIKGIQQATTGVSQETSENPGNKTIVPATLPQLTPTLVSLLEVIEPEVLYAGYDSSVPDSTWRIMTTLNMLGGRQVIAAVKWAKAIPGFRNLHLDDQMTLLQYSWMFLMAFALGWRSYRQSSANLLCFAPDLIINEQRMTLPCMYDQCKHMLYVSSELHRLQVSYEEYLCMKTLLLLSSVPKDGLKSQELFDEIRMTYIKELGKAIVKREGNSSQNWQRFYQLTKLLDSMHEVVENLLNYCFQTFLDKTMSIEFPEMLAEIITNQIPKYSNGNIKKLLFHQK
# Summary of the method: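 Single-readout cell-free binding: radioligand plus extracted receptor, 16-hour dosing, filter radiodetection; 25 uM duplicate primary, concentration series secondary.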
# [11] = molecular target: rat Androgen Receptor (AR), Ar (gene 24208) (UniProt P15207); assay: NVS_NR_rAR: NovaScreen (NVS) Nuclear Receptor Binding Assay for rat Androgen Receptor (AR) (AID 2283366)
# Summary of the method: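 Actives from a duplicate single-concentration (25 uM) primary run went on to concentration series. Displacement of radioligand was counted by filtration and scintillation, 18 h post-dose, using prostate extracts from testosterone-pretreated rats, with DMSO as baseline.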
# [12] = test system: guinea pig Dopamine Transporter (DAT), gene 100714898; assay: NVS_TR_gDAT: NovaScreen (NVS) Transporter Assay for guinea pig Dopamine Transporter (DAT) (AID 2283369);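 note: active compounds lower bound radioligand signal relative to DMSO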
# Summary of the method: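 Scintillation counts of filter-retained radioligand report binding to guinea pig striatal membranes after 2 h. Activity scored as signal loss relative to DMSO, first at 25 uM in duplicate, then in concentration series to 50 uM.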
# [13] = molecular target: human Serotonin Transporter (SERT), SLC6A4 (gene 6532) (UniProt P31645); assay: NVS_TR_hSERT: NovaScreen (NVS) Transporter Assay for human Serotonin Transporter (SERT) (AID 2283372)
# Chain of human Serotonin Transporter (SERT), SLC6A4 (gene 6532) (P31645 whole entry, looked up): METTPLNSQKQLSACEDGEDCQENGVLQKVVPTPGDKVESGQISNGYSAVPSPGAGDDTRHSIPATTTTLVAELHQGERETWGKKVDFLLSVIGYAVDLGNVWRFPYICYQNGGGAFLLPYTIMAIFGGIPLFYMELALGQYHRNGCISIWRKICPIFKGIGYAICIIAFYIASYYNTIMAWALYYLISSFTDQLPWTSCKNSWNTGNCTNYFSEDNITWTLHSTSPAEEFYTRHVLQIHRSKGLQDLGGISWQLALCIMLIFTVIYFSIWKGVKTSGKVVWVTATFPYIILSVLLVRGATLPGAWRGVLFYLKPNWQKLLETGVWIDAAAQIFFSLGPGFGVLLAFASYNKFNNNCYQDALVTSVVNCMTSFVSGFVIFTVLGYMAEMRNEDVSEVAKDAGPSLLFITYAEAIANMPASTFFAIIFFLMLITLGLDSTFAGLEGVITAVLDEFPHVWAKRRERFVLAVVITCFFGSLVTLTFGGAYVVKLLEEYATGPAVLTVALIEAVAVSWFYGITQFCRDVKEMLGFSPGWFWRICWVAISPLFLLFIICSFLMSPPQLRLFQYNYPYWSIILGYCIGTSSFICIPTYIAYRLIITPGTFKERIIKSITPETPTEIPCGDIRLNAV
# Summary of the method: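 Human platelet membrane preparation; displacement of radioligand from serotonin transporter measured after 1 h by filtration and scintillation counting. Single 25 uM duplicate screen, then concentration series for actives, with DMSO as negative baseline.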
# [14] = molecular target: Retinoic acid receptor alpha (Homo sapiens) (UniProt P10276); assay: NVS_NR_hRARa_Agonist: NovaScreen (NVS) Nuclear Receptor Binding Assay for human Retinoic Acid Alpha Receptor Agonism (RAR) (AID 2283361)
# Summary of the method: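 Compounds screened at 25 uM, duplicate, then in concentration series if active. Detection: TR-FRET gain of signal versus DMSO after 2 h with cell-free extracted RARα.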
# [15] = molecular target: human Adenosine Transporter (Adot), SLC29A1 (gene 2030) (UniProt Q99808); assay: NVS_TR_hAdoT: NovaScreen (NVS) Transporter Assay for human Adenosine Transporter (Adot) (AID 2283368)
# Summary of the method: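 Binding displacement on U937 extracted protein, read 1 h post-dose by filtration and scintillation counting. Primary duplicate test at 25 uM, then singleton concentration series with 50 uM top; DMSO baseline.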
structure (smiles),measurement,setting,value
COP(=S)(OC)Oc1ccc(SC)c(C)c1,outcome,[1],inactive
same,outcome,[2],inactive
same,outcome,[3],inactive
same,outcome,PGR (gene 5241),inactive
same,AC50,[4],11.2 µM (active)
CCOC1Oc2ccc(OS(C)(=O)=O)cc2C1(C)C (stereo unspecified),outcome,[1],inactive
same,outcome,[2],inactive
same,outcome,[5],inactive
same,outcome,[6],inactive
same,outcome,[3],inactive
COP(=O)(OC)OC=C(Cl)Cl,outcome,[1],inactive
same,outcome,[2],inactive
same,outcome,[3],inactive
same,outcome,PGR (gene 5241),inactive
same,AC50,[7],6.97 µM (active)
CNC(=O)/C=C(\C)OP(=O)(OC)OC,outcome,[1],inactive
same,outcome,[2],inactive
same,outcome,[3],inactive
CCC(C)(NC(=O)c1cc(Cl)c(C)c(Cl)c1)C(=O)CCl (stereo unspecified),outcome,[1],inactive
same,outcome,[2],inactive
same,outcome,[3],inactive
O=[N+]([O-])/N=C1\NCCN1Cc1ccc(Cl)nc1,outcome,[8],inactive
same,outcome,[1],inactive
same,outcome,[2],inactive
same,outcome,[5],inactive
same,outcome,[3],inactive
same,outcome,[9],inactive
same,outcome,[10],inactive
same,outcome,[11],inactive
same,outcome,[7],inactive
CCOc1nc(NC)nc(NC(=O)NS(=O)(=O)c2ccccc2C(=O)OC)n1,outcome,[8],inactive
same,outcome,PGR (gene 5241),inactive
same,outcome,[10],inactive
same,outcome,[11],inactive
same,outcome,[7],inactive
COc1nn(CSP(=S)(OC)OC)c(=O)s1,outcome,[1],inactive
same,outcome,[2],inactive
same,outcome,[3],inactive
same,outcome,PGR (gene 5241),inactive
same,outcome,[10],inactive
same,AC50,[4],10.7 µM (active)
same,outcome,[7],inactive
COP(=S)(OC)Oc1ccc([N+](=O)[O-])cc1,outcome,[8],inactive
same,outcome,[1],inactive
same,outcome,[2],inactive
same,outcome,[3],inactive
same,AC50,PGR (gene 5241),10.3 µM (active)
same,AC50,[4],4.69 µM (active)
same,AC50,[12],20.1 µM (active)
same,AC50,[13],11.3 µM (active)
CCC(C)(C)C(=O)OC1=C(c2ccc(Cl)cc2Cl)C(=O)OC12CCCCC2,outcome,[8],inactive
same,outcome,[2],inactive
same,AC50,[5],82.4 µM (active)
same,outcome,[6],inactive
same,outcome,[3],inactive
same,outcome,[14],inactive
CC1(c2ccc(Oc3ccccc3)cc2)OC(=O)N(Nc2ccccc2)C1=O (stereo unspecified),AC50,[8],10 µM (active)
same,outcome,[1],inactive
same,outcome,[2],inactive
same,outcome,[3],inactive
same,outcome,[9],inactive
same,outcome,[7],inactive
CNC(=O)Oc1cccc(N=CN(C)C)c1,outcome,[1],inactive
same,outcome,[2],inactive
same,outcome,[3],inactive
CCN(CC)C(=O)SCc1ccc(Cl)cc1,outcome,[8],inactive
same,outcome,[1],inactive
O=[N+]([O-])c1c(Cl)c(Cl)c(Cl)c(Cl)c1Cl,outcome,[1],inactive
same,outcome,[2],inactive
same,outcome,[5],inactive
same,outcome,[6],inactive
same,outcome,[3],inactive
same,outcome,[9],inactive
same,outcome,[10],inactive
same,outcome,[11],inactive
same,AC50,[7],38.1 µM (active)
N#CN,outcome,[1],inactive
same,outcome,[2],inactive
same,outcome,[3],inactive
O=C(NC(=O)c1c(F)cccc1F)Nc1ccc(OC(F)(F)C(F)OC(F)(F)F)c(Cl)c1 (stereo unspecified),outcome,[1],inactive
same,outcome,[2],inactive
same,outcome,[3],inactive
CC(C)OC(=O)Nc1cccc(Cl)c1,outcome,[1],inactive
same,outcome,[2],inactive
same,outcome,[3],inactive
same,outcome,[12],inactive
CNC(=O)Oc1ccccc1OC(C)C,outcome,[1],inactive
same,outcome,[2],inactive
same,outcome,[3],inactive
Clc1ccccc1-c1nnc(-c2ccccc2Cl)nn1,outcome,[1],inactive
same,outcome,[2],inactive
same,outcome,[3],inactive
CCCN(CCOc1c(Cl)cc(Cl)cc1Cl)C(=O)n1ccnc1,outcome,[8],inactive
same,outcome,[9],inactive
same,outcome,PGR (gene 5241),inactive
same,outcome,[10],inactive
same,AC50,[4],8.36 µM (active)
same,AC50,[15],8.65 µM (active)
same,AC50,[12],6.57 µM (active)
same,outcome,[7],inactive
same,AC50,[13],2.17 µM (active)
CCc1ccc(C(=O)NN(C(=O)c2cc(C)cc(C)c2)C(C)(C)C)cc1,outcome,[8],inactive
same,outcome,[1],inactive
same,outcome,[3],inactive
CN1CSC(=S)N(C)C1,AC50,[8],9.27 µM (active)
same,outcome,[1],inactive
COC(=O)c1ccccc1S(=O)(=O)NC(=O)Nc1nc(C)nc(OC)n1,outcome,[8],inactive
same,outcome,[9],inactive
N#Cc1c(Cl)c(Cl)c(Cl)c(C#N)c1Cl,outcome,[8],inactive
same,outcome,[1],inactive
same,outcome,[3],inactive
same,outcome,PGR (gene 5241),inactive
same,AC50,[14],36.9 µM (active)
same,AC50,[10],177 nM (active)
same,AC50,[7],0.495 µM (active)
same,outcome,[13],inactive
